From PubChem BioAssay AID588742 (Southern Research Specialized Biocontainment Screening …, 2011) come the findings set out here.

In all, about 1,800 compounds went through this assay and about 410 (23%) were called active. A selection follows. Entries with a potency or affinity are not part of this list. A number with no mark means an inactive call. How the calls were made is not given here.

The assay can be described thus: Vero cell cytotoxicity, cytotoxicity control for flavivirus capping enzyme inhibitors (AID 588742). As to conditions: Vero cells viability, cytotoxicity counter-screen; series mostly up to 40 µM; viability: at the top concentration. Background: The purpose of a counterscreen is to sort out artefacts and off-target activity.
Broadly, the viability is a read-out of living cells in per cent, often relative to untreated cells. For the compound `O=C(CC(Nc1ccc(Cl)cc1Cl)C(=O)O)c1ccccc1` (stereo unspecified), the “viability” value is 101%.

Consider `Cc1c(Cl)cccc1NC(CC(=O)c1ccccc1)C(=O)O` (stereo unspecified), for which the “viability” value is 104%. In the case of `O=C(NNc1ccc(O)cc1)c1ccc(Br)cc1`, the “viability” value is 99.3%.

For `Cc1cccc(NC(=O)CSc2nnc(-c3ccco3)c(-c3ccco3)n2)c1C`, the “viability” value is 91.5%.

Regarding `Cc1ccc(O)c(NC2=C(Cl)C(=O)N(Cc3ccccc3)C2=O)c1`, the “viability” value was 91.5%. For the compound `O=C1/C(=C2\C(=O)N(Cc3ccc(F)cc3)c3ccccc32)SC(=S)N1CCS(=O)(=O)O`, the “viability” value was 98.8%. For `Cc1ccc(S(=O)(=O)N2[C@@H](c3cccc(Cl)c3)C(C(=O)O)=CC[C@H]2c2ccc(C(C)C)cc2)cc1` the value was 104%; for `O=C(CSc1nc(O)c(Cc2ccccc2)c(=O)[nH]1)Nc1nnc(SCc2ccccc2)s1`, 93.8%; for `Oc1cc(CNC2CCCCC2)c(O)cc1CNC1CCCCC1`, 93.5%. With `CC(C)C[C@H](N)c1nnc(SCC(=O)Nc2ccc(Br)cc2)o1`, the “viability” value is 105%. In the case of `Cc1ccc(S(=O)(=O)Cc2ccc(C(=O)N3CCC(C(N)=O)CC3)o2)cc1`, the “viability” value was 106%. For `CC(C)c1cc2c(c(O)c1O)[C@@]13CCCC(C)(C)C1CC2OC3=O` (stereo partly specified), the “viability” value is 87.4%. As to `Cc1ccc(-c2csc(NS(=O)(=O)c3cccc(F)c3)n2)o1`, the “viability” value was 110%. Regarding `CCc1c(C)sc(NC(=O)OC)c1C(=O)N1CCCCC1`, the “viability” value is 101%. Consider `O=C(O)c1ccccc1C(=O)c1ccc(Sc2ccc(Cl)cc2)c([N+](=O)[O-])c1`, for which the “viability” value is 101%. As for `Cc1sc(NC(=O)c2ccco2)c(C(c2ccncc2)N2CCOCC2)c1C` (stereo unspecified), the figure is 99.2%; as for `CC1(C)CC(=O)C(C(c2ccco2)C2C(=O)CC(C)(C)CC2=O)C(=O)C1`, 115%.

Turning to `Cc1noc(NS(=O)(=O)c2ccc(NC(=O)c3ccccc3NS(=O)(=O)c3ccc(F)cc3)cc2)c1C`, the “viability” value was 93.3%. For the compound `C/C(=N/Nc1ccc(C(=O)O)cc1)c1ccc(O)c(O)c1O`, the “viability” value is 100%. Turning to `CCS(=O)(=O)c1nc(S(=O)(=O)c2ccc(C)cc2)c(N2CCOCC2)s1`, the “viability” value is 108%. In the case of `O=C(O)c1ccc(/C=N/Nc2ccc(S(=O)(=O)N3CCCC3)cc2[N+](=O)[O-])cc1`, the “viability” value was 91.7%. Consider `O=C1ON=C(c2ccccc2)/C1=C/c1ccc(-c2ccccc2[N+](=O)[O-])o1`, for which the “viability” value is 96.9% [at 20 µM]. `O=[N+]([O-])c1cc2c(cc1C=Nc1ccccc1)OCO2`: the “viability” value is 102%. On to `Cc1ccc2nsnc2c1S(=O)(=O)N(CCO)Cc1cc2cc3c(cc2[nH]c1=O)OCCO3`, for which the “viability” value is 102%. For `COc1cccc(/C=C2/C(=O)NN(c3ccc(F)cc3)C2=O)c1`, the “viability” value is 90.1%. For the compound `CCC(C)NC(=O)Cc1ccc(-c2ccccc2)cc1` (stereo unspecified), the “viability” value is 91.8%. For `CC1=NN(c2nc(-c3ccc(Cl)cc3)cs2)C(=O)C1` the value was 87.3%; for `CCCC(=Nc1ccc(N)cc1)C1=C(O)C(C(=O)OC)C(C)(C)CC1=O` (stereo unspecified), 101%; for `O=C1C(O)=C(O)C(=O)c2ccccc21`, 90.9%. As for `COC(=O)c1ccc(-c2ccc(C(c3c(C)[nH][nH]c3=O)c3c(C)[nH][nH]c3=O)o2)cc1`, the figure is 94.6%; as for `O=C(Nc1cccc(Oc2ccc(C(=O)O)c(C(=O)O)c2)c1)c1ccc(-c2ccccc2)cc1`, 106%. With `CC1CCC(C(C)C)C2=C1C(C#N)(C#N)C(C#N)(C#N)C(c1ccccc1)N2` (stereo unspecified), the “viability” value is 87.7%. As for `Cc1ccc(-c2nn(-c3ccccc3)cc2/C=C2\SC(=S)N(CC(=O)O)C2=O)cc1`, the “viability” value was 82.5%. Regarding `CC1(C)CC(=O)C(=Cc2cn(CCC#N)nc2-c2ccc(Cl)cc2)C(=O)C1`, the “viability” value is 99.2%. For the compound `O=C(Nc1ccc(Cl)cc1)C1c2cccc[n+]2CC(=O)N1Cc1ccc2c(c1)OCO2` (stereo unspecified), the “viability” value was 96.9%. Consider `CCOc1cc(Br)cc(C(c2c(C(=O)O)[nH]c3ccccc23)c2c(C(=O)O)[nH]c3ccccc23)c1O`, for which the “viability” value was 98.4%. Consider `Cc1nn(-c2ccccc2)c2c1C(c1cccs1)C(C#N)=C(N)O2` (stereo unspecified), for which the “viability” value is 93.6%. On to `Cc1ccc(CCNC(=O)C2CCN(S(=O)(=O)N3CCCCC3)CC2)cc1`, for which the “viability” value was 98.7%. For the compound `O=[N+]([O-])c1ccccc1-c1ccc(C(=S)N2CCCCC2)o1`, the “viability” value is 86.6%. As to `O=[N+]([O-])c1ccccc1-c1ccc(C(=S)N2CCCC2)o1`, the “viability” value is 85.2%. Take `O=C1NN(c2ccccc2)C(=O)/C1=C/c1ccc(-c2ccc(Cl)c(C(=O)O)c2)o1`: the “viability” value is 101%. As for `O=C(O)c1ccc(Cn2cc(/C=C\[N+](=O)[O-])c3ccccc32)o1`, the “viability” value is 87.8%. Take `COc1cc(-c2cccs2)cc(=O)c2c(C)oc(C)c12`: the “viability” value was 111%. Turning to `CCOc1ccc(/C=C2\SC(=S)N(CCC(=O)Nc3ccccc3C(=O)O)C2=O)cc1`, the “viability” value was 103%. For `Cc1ccc(C(=O)c2coc3c2C(=O)C(=O)c2ccccc2-3)cc1` the value was 87.2%; for `COc1ccc(C(=O)Nc2cc(C(=O)c3ccccc3)c(C)oc2=O)cc1`, 90.6%. Turning to `Cc1oc(=O)c(NC(=O)c2ccccc2)cc1C(=O)c1ccccc1`, the “viability” value is 89.3%. For `O=C(COc1cccc2ccccc12)Nc1cc(Cl)ccc1C(=O)O` the value was 92.5%. Consider `O=C1Nc2ccc(F)cc2C12Nc1ccccc1-c1nnc(SCc3ccccc3F)nc1O2` (stereo unspecified), for which the “viability” value is 95.3%. For `CC1=NOC(=O)/C1=C\c1ccc(-c2ccc(Br)cc2C(=O)O)o1`, the “viability” value was 96.7%. For `CCOC(=O)c1c(-c2ccc(C)c(C)c2)csc1NC(=O)C1CC=CCC1C(=O)O` (stereo unspecified) the value was 99.5%; for `COC(=O)COc1ccc(C2Nc3c(Cl)ccc(C(=O)O)c3C3C=CCC32)cc1` (stereo unspecified), 95.6%. For `N#C/C(=C(/O)CSc1ccccc1C(=O)O)c1nc2ccccc2s1`, the “viability” value is 96%. In the case of `COc1ccc(CC(=O)NCc2ccc3c(c2)cc(C)n3C)cc1`, the “viability” value was 106%. `CC1=NN(c2nc(-c3ccc(F)cc3)cs2)C(=O)C1`: the “viability” value is 96.5%. For the compound `CCC(C(=O)O)N1C(=O)/C(=C/C(C)=C/c2ccccc2)SC1=S` (stereo unspecified), the “viability” value is 98.2%.

In the case of `CC(=O)Nc1ccc2nc(N)sc2c1`, the “viability” value was 96.5%. As to `COc1ccc(NCC(=O)N/N=C2\CCc3ccccc32)cc1`, the “viability” value is 102%. Take `CCOC(=O)c1c(N)sc2c1CCS(=O)(=O)C2`: the “viability” value was 99.7%.

Regarding `CCOC(=O)c1c(N)sc(=S)c2c1CCC2`, the “viability” value was 94.8%. Regarding `CCCCC1=CC2=C(c3ccco3)C(=O)C(C)(OC(=O)c3ccc(OC)cc3)C(=O)C2=CN1C1CC1` (stereo unspecified), the “viability” value was 90.4%. For the compound `CC1=NOC(=O)/C1=C/c1ccc2c(c1)OCO2`, the “viability” value is 99.9%. For `CC(=O)c1ccc(NC(=O)CSc2nnc(-c3ccco3)c(-c3ccco3)n2)cc1`, the “viability” value was 88.2%. For the compound `Nc1c(C(=O)O)sc2nc(-c3ccccc3)cc(-c3ccc(Cl)cc3)c12`, the “viability” value was 108%. For the compound `CCOC(=O)C1=C(O)/C(=C\c2ccc(CNC(=O)C(=O)Nc3ccccc3)o2)N=C1C`, the “viability” value was 105%. As for `COc1c(OC(C)=O)ccc(/C=N\NC(=O)c2ccc(Br)cc2)c1[N+](=O)[O-]`, the figure is 92.1%; as for `O=C(O/N=C1\CCCCC1c1ccc([N+](=O)[O-])cc1[N+](=O)[O-])c1c(F)cccc1F` (stereo unspecified), 98.9%; as for `O=C(O)c1cc(/C=C/C(=O)c2cc(F)ccc2O)c2c(c1)COCO2`, 95%. For `Cc1cc(S(=O)(=O)ON2C(=O)c3ccccc3C2=O)ccc1F` the value was 105%; for `Cc1cc(N2C(=O)C(O)=C(C(=O)c3ccco3)C2c2cccc(Oc3ccccc3)c2)no1` (stereo unspecified), 95.3%; for `CCCCC1=CC2=CC(=O)C(C)(OC(=O)CC)C(=O)C2=CN1Cc1ccc(OC)cc1` (stereo unspecified), 101%.

For the compound `O=C1C=CC2=C3c4cc(O)c(O)cc4CC3(O)COC2=C1O` (stereo unspecified), the “viability” value was 93.7%. `CCOC(=O)C1(C)/C(=N/Nc2cccc(Cl)c2)C(=O)C(=O)N1c1ccccc1` (stereo unspecified): the “viability” value was 99.2%. Regarding `N=C1/C(=C\c2ccc(OC(=O)c3ccc(F)cc3)cc2)C(=O)N=C2SC(N3CCOCC3)=NN12`, the “viability” value is 85.6%. In the case of `O=C(N/N=C/C(Cl)=C/c1ccc([N+](=O)[O-])cc1)C(=O)Nc1ccccc1C(=O)O`, the “viability” value is 90.8%.

Consider `O=C(CCN1C(=O)/C(=C/c2ccccc2Cl)SC1=S)Nc1ccccc1C(=O)O`, for which the “viability” value is 103%. Take `O=C(O)CCCCCN1C(=O)C(O)=C(C(=O)/C=C/c2ccccc2)C1c1ccccc1[N+](=O)[O-]` (stereo unspecified): the “viability” value was 103%. With `Oc1cc(-n2cccn2)c(O)cc1-n1cccn1`, the “viability” value was 106%.

Regarding `CC(=O)Nc1ccc(NC(=O)CC2Nc3cccc4cccc(c34)NC2=O)cc1` (stereo unspecified), the “viability” value was 92.3%. Turning to `COc1ccc(C2C=C(c3ccc(F)cc3)NC(=S)N2)cc1OC` (stereo unspecified), the “viability” value is 95.2%. On to `COC(=O)CCC(=O)OC1(C)C(=O)C2=CN(c3ccccc3)C(c3ccc(OC)cc3)=CC2=C(Br)C1=O` (stereo unspecified), for which the “viability” value was 111%. For `O=c1[nH]c(/C=C/c2ccc(Cl)cc2Cl)c([N+](=O)[O-])c(=O)[nH]1`, the “viability” value is 105%. Regarding `CC1CCc2c(sc(N)c2C(N)=O)C1` (stereo unspecified), the “viability” value was 100%. Regarding `Oc1ccc(NCc2ccc(OCc3ccccc3)cc2)cc1`, the “viability” value is 102%. For the compound `CCC(C)c1ccc(NC(=O)Nc2cccnc2)cc1` (stereo unspecified), the “viability” value was 92.2%. `CN(C(=S)Nc1cccnc1)c1ccc(O)cc1`: the “viability” value was 108%. As for `CCOc1ccc(Nc2ccc(N)c(S(=O)(=O)O)c2)cc1`, the figure is 104%; as for `NC(=S)NNc1cccc2cccnc12`, 86.7%.

As to `O=c1cccccc1NCc1ccccc1`, the “viability” value was 104%. Consider `O=C1C=C(Nc2ccccc2C(=O)O)c2ccccc2C1=O`, for which the “viability” value is 93.8%. `C#CCOc1c(/C=C\c2nc(O)c([N+](=O)[O-])c(=O)[nH]2)cc(Br)cc1OC`: the “viability” value was 99.6%. For `COC(=O)c1ccc(NC(=O)CCc2nnc3ccc(NCc4ccco4)nn23)cc1`, the “viability” value was 88.7%.

On to `COc1ccc(OC)c(/C=C/c2c([N+](=O)[O-])c(=O)n(C)c(=O)n2C)c1`, for which the “viability” value is 100%. As for `CC1(OC(=O)CCc2ccccc2)C(=O)C=C2C=C(c3ccc(C#N)cc3)N(C3CCCC3)C=C2C1=O` (stereo unspecified), the figure is 107%. Consider `O=C1/C(=C\c2ccc(-c3ccccc3[N+](=O)[O-])o2)C(c2ccccc2)=NN1c1ccccc1`, for which the “viability” value was 86.9%. With `CCn1c(CSc2nnc3ccccn23)nc2cc(C(=O)O)ccc21`, the “viability” value is 97.8%. On to `O=C(O)C1=CC[C@@H](c2ccc(Cl)cc2)N(S(=O)(=O)c2ccc(Cl)cc2)[C@H]1c1cccc(Cl)c1`, for which the “viability” value was 87.2%. In the case of `Cc1ccc(C)c(S(=O)(=O)ON2C(=O)c3ccccc3C2=O)c1`, the “viability” value was 109%.

Take `Cc1ccc(Nc2ccc(N)cc2S(=O)(=O)O)cc1`: the “viability” value was 85%. For the compound `COc1ccccc1CNC(=S)Nc1ccc(S(N)(=O)=O)cc1`, the “viability” value was 92.7%. On to `CCOC(=O)c1c(-c2cccc(C)c2)csc1NC(=O)C1CC=CCC1C(=O)O` (stereo unspecified), for which the “viability” value was 108%.
